High-throughput results from PubChem.
Shiga toxin inh: A qHTS for Small Molecule Inhibitors of Shiga Toxin. Vero cells, Shiga toxin protein synthesis inhibition reporter. inhibition, % at 38.7 µM. 290,000 tested, 9.2% active. AID 2315, 2010; in the data active = inhibition mostly above about 28%, no sharp cut-off; inactive = mostly below about 43%; note: 0% is about no effect
Cycloheximide cs: Cycloheximide Counterscreen for Small Molecule Inhibitors of Shiga Toxin; max response, %; 300,000 tested, 12% active; AID 2314, 2010; cell reporter, cycloheximide protein synthesis inhibition counterscreen; in the data active = max response mostly above about 13%, no sharp cut-off; inactive = mostly below about 14%; note: read at 38.3 µM for the half of the compounds with a filed dose; 0% is about no effect
RE007 growth inh: qHTS Assay for Inhibitors of the HIV-1 protein Vpr; S. pombe RE007 Vpr strain, BacTiter-Glo ATP luminescence, 24 h; Potency, µM (highest dose often 92.2 µM), inactives show at the highest dose activity change, negative = less growth, usual class: inhibitors; 360,000 tested, 0.21% active; AID 651644, 2012; active = well fitted falling curve with a large enough effect; inconclusive = small, poorly fitted or top-dose-only effect; inactive = no such curve, though single readings can be large or run the other way; note: potency is the fitted concentration of half-maximal effect; % is set by controls: 0 for no effect and ±100 for the full control effect; nearly all actives have a fitted effect of over 50% in size
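Fission yeast strain RE007, carrying one chromosomally integrated HIV-1 vpr copy, was seeded at OD 0.01 in PMG+AL medium with 23 nL pinned compound. After 24 h at 30 °C and 99% humidity, viability was read by BacTiter-Glo luminescence.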
TbPYK inhibitor: qHTS of Trypanosoma Brucei Inhibitors; pyruvate kinase (Trypanosoma brucei), Q57TT1; TbPYK enzyme, Kinase-Glo Plus ATP luminescence, 45 min; Potency, µM (series often up to 76.8 µM), for inactives: top-dose activity, negative = inhibition, most hits filed as inhibitors; 410,000 tested, 0.12% active; AID 624173, 2012; note: potency is the fitted concentration of half-maximal effect; % is set by controls: 0 for no effect and ±100 for the full control effect; nearly all actives have a fitted effect of over 50% in size
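T. brucei PYK with substrate was exposed to pin-transferred compounds across a concentration series, then started with 130 uM ADP (final). After 45 min at room temperature, Kinase-Glo Plus luminescence was read, normalized and curve-fitted.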
FBPA Giardia inh: qHTS Assay for Inhibitors of Fructose-1,6-bisphosphate Aldolase from Giardia Lamblia | purified Giardia FBPA | Potency, µM (titrated, usually from 59.6 µM), without a hit: top-dose activity, negative = inhibition, most hits filed as inhibitors | 290,000 tested, 0.71% active | AID 2451, 2010; note: potency is the fitted concentration of half-maximal effect; % is set by controls: 0 for no effect and ±100 for the full control effect; nearly all actives have a fitted effect of over 55% in size
Target sequence (A8B2U2 whole entry, looked up): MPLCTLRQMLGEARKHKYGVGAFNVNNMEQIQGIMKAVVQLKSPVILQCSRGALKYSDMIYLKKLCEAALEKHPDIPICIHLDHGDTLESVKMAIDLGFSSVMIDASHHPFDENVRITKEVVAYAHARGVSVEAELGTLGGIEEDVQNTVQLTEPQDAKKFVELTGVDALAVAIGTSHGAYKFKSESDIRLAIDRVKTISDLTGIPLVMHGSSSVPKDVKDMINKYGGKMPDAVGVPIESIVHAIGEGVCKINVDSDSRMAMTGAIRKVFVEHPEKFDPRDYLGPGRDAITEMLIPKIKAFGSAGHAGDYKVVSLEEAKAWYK
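40 nM FBPA preincubated 10 min at RT with compound (up to 57.5 uM final), then substrate plus GAPDH/TPI/NAD/arsenate coupling and diaphorase/resazurin added. Fluorescence read after 20 min at RT, 525/598 nm.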
LmPK inhibitor: qHTS Assay for Inhibitors of Leishmania Mexicana Pyruvate Kinase (LmPK). Q27686. purified LmPK, Kinase-Glo ATP luminescence, 1 h. Potency, µM (doses to about 57.5 µM), for the others: top-dose activity change, negative = inhibition, usual class: inhibitors. 290,000 tested, 0.37% active; note: potency is the fitted concentration of half-maximal effect; % is set by controls: 0 for no effect and ±100 for the full control effect
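In 50 mM imidazole pH 7.2 with 7 mM MgCl2, LmPK (0.1 nM) turned over PEP (0.5 mM) and ADP (0.1 mM) for 1 h at room temperature. Luciferase read-out of ATP.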
An asterisk follows results filed as active; [ ] = remark or other dose. The entries come from a sample that favours hits as a whole. Unless noted, calls come from the whole dose curve; as a rule, active = well fitted curve in the direction sought with a large enough effect; inconclusive = small, poorly fitted or top-dose-only effect, or another doubt; inactive = no such curve, though single readings can be large; an effect the other way counts as inactive or inconclusive.

For CCn1cc(C(=O)NC(=S)Nc2ccccc2Br)cn1 the results were Shiga toxin inh 41*, Cycloheximide cs 23*, RE007 growth inh 4%, TbPYK inhibitor 3%, FBPA Giardia inh -20% and LmPK inhibitor -1%.
Screening O=C(Nc1ccc(NC(=O)c2cccs2)c(Cl)c1)c1cccs1 returned Shiga toxin inh 50*, Cycloheximide cs 43*, RE007 growth inh 0%, TbPYK inhibitor -4%, FBPA Giardia inh -4% and LmPK inhibitor -1%.
COc1ccc(Cc2nc3ccc(C(=O)N4CCOCC4)cc3o2)cc1 was read as Shiga toxin inh active, Cycloheximide cs 68*, RE007 growth inh inconclusive, TbPYK inhibitor -1% and LmPK inhibitor -4%.
Screening COc1ccc(CCNC(=O)c2cnccn2)cc1 returned Shiga toxin inh 3, Cycloheximide cs -5, RE007 growth inh 5%, TbPYK inhibitor -10%, FBPA Giardia inh -3% and LmPK inhibitor 3%.
For Cc1nc2cc(NCc3ccc(Cl)cc3)ccc2n1C the results were Shiga toxin inh 71*, Cycloheximide cs 30*, RE007 growth inh -25%, TbPYK inhibitor -1%, FBPA Giardia inh -10% and LmPK inhibitor 1%.
For NC(=O)NNC1=Nc2cccc3cccc1c23 the results were Shiga toxin inh 56, Cycloheximide cs 11, RE007 growth inh 1%, TbPYK inhibitor 1%, FBPA Giardia inh -9% and LmPK inhibitor 3%.
Screening CCOC(=O)c1cnc(-n2nc(C)cc2C)nc1NC1CCCC1 returned Shiga toxin inh -9, Cycloheximide cs -1, RE007 growth inh -3%, TbPYK inhibitor -22%, FBPA Giardia inh -3% and LmPK inhibitor 1%.
`Cc1nc(-c2ccc(S(=O)(=O)N3CCN(c4cc(Cl)ccc4C)CC3)cc2)co1` gave TbPYK inhibitor -6%.
CCCSc1nc2cc(C)c(C)cc2n1CC(C)O (configuration not stated) was read as Shiga toxin inh 72*, Cycloheximide cs 26*, RE007 growth inh -8%, TbPYK inhibitor 0%, FBPA Giardia inh inconclusive and LmPK inhibitor 4%.
Screening O=C(c1ccccc1)N1CCC(c2nc3ccccc3o2)CC1 returned TbPYK inhibitor 2%.
Screening COc1ccc(-n2nc(C(=O)NCC(=O)NCc3cccc(F)c3)c3ccccc3c2=O)cc1Cl returned Shiga toxin inh 1, Cycloheximide cs -1, RE007 growth inh 0%, TbPYK inhibitor 0%, FBPA Giardia inh 3% and LmPK inhibitor 10%.
Screening CN1c2ccccc2-c2ccccc2S1(=O)=O returned RE007 growth inh 4% and TbPYK inhibitor 5%.
For CC(OC(=O)/C=C/c1ccco1)C(=O)Nc1cccc([N+](=O)[O-])c1 (configuration not stated) the results were Shiga toxin inh 27, Cycloheximide cs 1, RE007 growth inh 1%, TbPYK inhibitor -3%, FBPA Giardia inh -2% and LmPK inhibitor -6%.
Screening CCOC(=O)CSc1nc(-c2ccccc2)ns1 returned Shiga toxin inh 38, Cycloheximide cs 20, RE007 growth inh -21%, TbPYK inhibitor -27%, FBPA Giardia inh 0% and LmPK inhibitor 3%.
CCOC(=O)CC(NC(=O)c1cc2cccc(OC)c2oc1=O)c1ccc(OC)cc1 (configuration not stated) was read as Shiga toxin inh 102*, Cycloheximide cs 44*, RE007 growth inh -8%, TbPYK inhibitor 4%, FBPA Giardia inh 6% and LmPK inhibitor -3%.
For Cc1cccnc1NC1(C(F)(F)F)N=C2SCCN2C1=O (configuration not stated) the results were Shiga toxin inh -8, Cycloheximide cs -4, RE007 growth inh -6%, TbPYK inhibitor -1%, FBPA Giardia inh 1% and LmPK inhibitor 5%.
O=C(Oc1c(Cl)cc(Cl)c2cccnc12)c1cccs1 was read as Shiga toxin inh 20, Cycloheximide cs -2, RE007 growth inh 5.6µM*, TbPYK inhibitor 10%, FBPA Giardia inh -7% and LmPK inhibitor 5%.
Screening COc1ccc(NC(=O)c2ccc(-c3ccc(OC)cc3)s2)cc1 returned Shiga toxin inh 72*, Cycloheximide cs 20, RE007 growth inh -9%, TbPYK inhibitor 5%, FBPA Giardia inh -1% and LmPK inhibitor -9%.
Screening COC(=O)C(C)Sc1n[nH]c(=S)s1 (configuration not stated) returned Shiga toxin inh -21, Cycloheximide cs -3, RE007 growth inh -9%, TbPYK inhibitor inconclusive, FBPA Giardia inh inconclusive and LmPK inhibitor 27%.
For Cc1cc(Nc2ccccc2O)nc(C)n1 the results were TbPYK inhibitor 2%.
Cc1cccc2cc(C#N)c(NCc3ccccc3)nc12 was read as Shiga toxin inh 21, Cycloheximide cs -2, RE007 growth inh -1%, TbPYK inhibitor 7%, FBPA Giardia inh 18µM* and LmPK inhibitor 4%.
Oc1ccccc1C1C=C(c2ccc3c(c2)OCO3)NC(c2c(F)cccc2Cl)N1 (configuration not stated) was read as Shiga toxin inh 97* and Cycloheximide cs 46*.
Cc1ccc(-c2ccc(C(=O)O)o2)cc1Cl was read as Shiga toxin inh 38, Cycloheximide cs 16*, RE007 growth inh 31%, TbPYK inhibitor -4%, FBPA Giardia inh 24% and LmPK inhibitor 2%.
Screening COc1ccc(CNC(=O)c2ccccc2NC(=O)C2=C(C)OCCS2)cc1 returned RE007 growth inh 3% and TbPYK inhibitor 1%.
For O=C(Nc1nnc([C@@H]2C[C@H](O)[C@@H](CO)O2)s1)c1c(F)cccc1F the results were RE007 growth inh -7%[18.4 µM] and TbPYK inhibitor 4%.
Screening COc1ccc(OCc2cc(C(=O)NC3Cc4ccccc4C3)no2)c(Cl)c1 returned Shiga toxin inh 13, Cycloheximide cs -4, RE007 growth inh 4%, TbPYK inhibitor 0%, FBPA Giardia inh -2% and LmPK inhibitor -4%.
Cc1cc(C)c2c(N)c(C(=O)c3ccc(Cl)c(Cl)c3)sc2n1 was read as Shiga toxin inh 82*, Cycloheximide cs 21, RE007 growth inh -7%, TbPYK inhibitor 4%, FBPA Giardia inh 14% and LmPK inhibitor 1%.
For CC(C)Oc1ccc(S(=O)(=O)N2CCOCC2)cc1NC(=O)c1ccc(Cl)c(S(=O)(=O)N2CCOCC2)c1 the results were RE007 growth inh -6% and TbPYK inhibitor 9%.
O=C(Nc1ccc2c(c1)OCO2)c1cc(C2CCCN(C(=O)CCc3ccccc3)C2)on1 (configuration not stated) was read as RE007 growth inh -20% and TbPYK inhibitor -6%.
`CCn1c(-c2cc(-c3ccc(C)cc3)nc3ccccc23)n[nH]c1=S` gave Shiga toxin inh 21, Cycloheximide cs 16*, RE007 growth inh 13%, TbPYK inhibitor inconclusive, FBPA Giardia inh 0% and LmPK inhibitor 4%.
